From PubChem
D2 ag-1 = activates the human D2 dopamine receptor; HEK293 T-REx D2 cells, calcium flux agonist mode; 340,000 compounds, 0.53% hits; AID 485358; P14416; activation, % at 2 µM;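 active means activation over 3 SD above normal in the single-dose calcium agonist read, cut at about 30% in these data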; further: 0% is about no effect
Target sequence (P14416 whole entry, looked up): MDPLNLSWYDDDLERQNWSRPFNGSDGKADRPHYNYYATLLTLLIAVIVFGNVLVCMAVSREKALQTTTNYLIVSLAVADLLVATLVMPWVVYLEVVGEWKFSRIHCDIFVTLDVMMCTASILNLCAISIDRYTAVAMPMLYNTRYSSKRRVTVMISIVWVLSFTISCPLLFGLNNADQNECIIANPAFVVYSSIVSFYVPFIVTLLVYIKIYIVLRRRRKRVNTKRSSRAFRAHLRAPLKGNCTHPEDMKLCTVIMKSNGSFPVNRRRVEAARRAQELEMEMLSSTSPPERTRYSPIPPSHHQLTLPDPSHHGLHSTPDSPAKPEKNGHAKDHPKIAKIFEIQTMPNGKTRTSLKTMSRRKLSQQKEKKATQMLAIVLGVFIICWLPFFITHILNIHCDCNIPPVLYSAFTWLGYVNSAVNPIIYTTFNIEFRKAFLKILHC
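HEK293 Trex D2 cells, tetracycline-induced, o/n 30 C 5% CO2; no-wash Ca dye, RT 30–90 min; 10-cycle baseline, 23 nl cpd added, kinetic Ca read 180 s; agonist hits = positive Ca response.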
D2 PAM-1 = human D2 receptor positive allosteric modulation; P14416; DiscoveRx D2 beta-arrestin cells, luminescence, 90 min; 100% = 57 uM dopamine signal; potentiation, % (test concentration not listed); 360,000 compounds, 0.23% hits; in the data active means potentiation above about 50%; inconclusive means mostly about 30% to 49%
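PathHunter beta-arrestin assay in DiscoveRx D2 cells. Compounds were added with an EC20 of dopamine (50 nM final) for 90 min at 37 deg C. Luminescence was read 1 h after detection reagent, with 57 uM dopamine as the EC100 control.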
D2 antag = antagonists of human D2 dopamine receptor. P14416. HEK293 TREx D2 cells, calcium flux, dopamine EC80. inhibition, % at 10 µM. 340,000 compounds, 2% hits; in the data active means inhibition above about 30%; inactive means below that, where a call was filed; further: 0% is about no effect
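HEK293 T-REx D2 cells, tet-induced, calcium dye no-wash. Cpd pintool add, 180 s kinetic, then EC80 DA, 180 s kinetic. Ca flux read.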
D2 ag-2 = agonists of human D2 dopamine receptor (beta-arrestin); P14416; DiscoveRx PathHunter D2 beta-arrestin, luminescence, 90 min; 100% = 57 uM dopamine signal; activation, % (test concentration not listed); 360,000 compounds, 0.084% hits; AID 624465; in the data active means activation above about 40%; inconclusive means between about 15% and that limit
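DiscoveRx PathHunter D2 beta-arrestin cells (2,100/well) attached overnight, then compound-stimulated 90 min at 37 C in HBSS/10 mM HEPES/0.1% Tween-20 buffer; beta-galactosidase complementation read by luminescence after 1 h at ambient temperature. Dopamine 57 uM final (EC100) as control.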
D2 PAM-2 = positive allosteric modulators of human D2 dopamine receptor | P14416 | HEK293 T-REx D2, calcium flux, EC20 dopamine potentiation | potentiation, % at 10 µM | 340,000 compounds, 0.34% hits;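 active means potentiation over 3 SD above the plate norm, cut at about 30% in these data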; further: 0% is about no effect
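Primary screen. Calcium kinetics in induced HEK293 T-REx D2 cells: compound pre-addition 180 s, EC20 dopamine, 180 s more.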
The depositor's hits bear a star; u = inconclusive; x = not tested or not shown. This is a sample that favours compounds with a hit; in the whole collection about 2.4% have one here.

SMILES	D2 ag-1	D2 PAM-1	D2 antag	D2 ag-2	D2 PAM-2
Cc1cc(-c2cc(C(=O)NC3CCCC3)on2)nc(NCC2CC2)n1	0	-1	33*	-2	10
CCc1ccc(C(=O)c2cn(CC(=O)Nc3ccc4c(c3)OCO4)c3ccc(CC)cc3c2=O)cc1	x	x	x	x	-23
CCOc1ccc(NC(=S)NC(=O)Cc2ccccc2)cc1	-1	-5	1	1	1
CC(C)Cc1ccc(C(C)C(=O)Nc2cccnc2)cc1 (stereo unspecified)	12	-6	22	-7	-16
Cc1ccccc1C(=O)NN1CCOCC1	1	6	-7	1	-2
Cc1onc(-c2ccccc2)c1C(=O)NNC(=O)c1ccccc1O	0	-63	-8	-8	1
COc1ccc(Cl)cc1N(C(=O)c1ccco1)C(C(=O)NC1CCCC1)c1ccncc1 (stereo unspecified)	0	-3	39*	0	7
CCCNC(=O)C(=O)Nc1ccc(N(C)C)cc1	-1	0	-11	-1	-10
Cc1cc(C)c2nc(N3C(=O)C(O)=C(C(=O)c4ccco4)C3c3cccc(O)c3)sc2c1 (stereo unspecified)	0	-4	-38	8	5
COc1ccc(Cc2nnc(NC(=O)c3cccs3)s2)cc1OC	1	-3	-4	1	40*
COc1ccc2ccccc2c1/C=N/NC(=O)c1ccc([N+](=O)[O-])cc1	-2	-16	71*	-1	-28
COc1ccccc1CNS(=O)(=O)c1c(C(=O)N2CCCCC2)c(C)n(C)c1C	0	-13	30*	-4	10
CCOc1ccccc1C(=O)N(Cc1ccc(N(C)C)cc1)Cc1ccco1	1	x	x	x	-3
COc1ccc(C(=O)O/N=C(\N)Cc2ccc([N+](=O)[O-])cc2)c(OC)c1	0	u	-9	42*	-11
COc1ccc(/C=N/NC(=O)c2sccc2OCc2ccc(F)cc2)cc1OC	-1	17	37*	-2	-8
NNC(=O)CN1C(c2ccccc2)=Nc2ccc(Br)cc2C1c1ccccc1 (stereo unspecified)	0	-17	81*	-6	-32
Cc1cc2cc(CN(Cc3ccc4c(c3)OCO4)Cc3nnnn3C3CCCC3)c(=O)[nH]c2cc1C	0	-7	-15	-2	-3
CC(C)(C)NC(=O)C(c1ccncc1)N(C(=O)c1csnn1)c1ccccc1 (stereo unspecified)	0	-10	-14	-3	-1
CC(C)CC(NS(=O)(=O)c1ccc2c(c1)oc(=O)n2C)C(=O)NCCc1ccc(Cl)cc1 (stereo unspecified)	1	x	x	x	0
CS(=O)(=O)c1ccc(NC(=O)CCN2C(=O)C3CCCCC3C2=O)cc1 (stereo unspecified)	x	-9	x	-3	-6
Cc1cccnc1NC(=O)CSc1ccc2c(c1)OCCO2	2	-2	32*	-1	-1
FC(F)Oc1ccc(NC(=S)NC2CCCCCCC2)cc1	2	2	33*	-3	15
CC(C)NS(=O)(=O)c1ccc(OCC(=O)N2CCc3ccccc3C2)cc1	-1	-4	30*	2	5
O=C(NNc1nc2ccc(F)cc2s1)c1cccc(F)c1	5	-20	41*	6	-14
CC(=O)c1ccc(NC(=O)Cn2ncc3c(C)n(Cc4ccc(F)cc4)c(C)c3c2=O)cc1	0	x	x	x	-7
SMILES	D2 ag-1	D2 PAM-1	D2 antag	D2 ag-2	D2 PAM-2
CCOc1ccccc1N1CCN(Cc2cc3c(cc2[N+](=O)[O-])OCO3)CC1	1	-25	60*	0	-15
CCn1c(=O)cc(SCC(=O)NCCCN2CCN(c3ccc(F)cc3)CC2)c2ccccc21	27	-15	66*	5	-26
CC(C)CC(=O)Nc1ccccc1N1CCN(C(=O)c2ccccc2)CC1	0	62*	23	4	20
O=C(Nc1ccc(Cl)cc1C(F)(F)F)C(Sc1nnc(-c2cccs2)o1)c1ccccc1 (stereo unspecified)	1	-12	10	-3	-11
O=C(NC1CCCCC1)C(c1ccncc1)N(C(=O)c1csnn1)c1ccc(F)cc1 (stereo unspecified)	1	-14	37*	-1	-1
COc1cc2[nH]c(C(=O)Nc3ccc(F)cc3)cc2c(OC)c1OC	-1	x	89*	x	-20
COc1ccc(-c2ccc(NS(=O)(=O)c3cc(C)c(C)cc3C)cc2)nn1	2	x	x	x	8
CCCCSCCCNC(=O)c1ccc2c(c1)N(CC)C(=O)c1ccccc1S2=O (stereo unspecified)	1	-20	30*	-2	-28
